Experimental findings from PubChem BioAssay (EPA / NIEHS) are described below.

Inconclusive results are not listed. The source made the active and inactive calls. The calls were made as follows: active = hit-call score of the fitted dose curve at least 0.9, where 1 is the maximum; inconclusive = response in the unintended direction; inactive = score below 0.9.

A short description of one assay: ACEA_AR_antagonist_AUC_viability: ACEA Biosciences xCELLigence Real-Time Cell Analysis on Androgen Receptor Antagonism for Viability (AID 2283776).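 Also: area under impedance growth curve at 80 h after dosing as viability; hits lower the growth signal relative to DMSO meaning cytotoxicity.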 The gist of the method: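 22Rv1 human prostate cancer cells were seeded on electrode plates, monitored overnight, then exposed to eight 1:4 dilutions from 100 uM final. Impedance-based growth kinetics at 80 h gave an AUC viability endpoint normalized to DMSO.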
Take `COc1ccc(-n2nc(C(F)F)cc2-c2ccc(S(C)=O)cc2)cc1` (centres undefined): the result was inactive.

With `Cc1[nH]cnc1C[C@H]1CCc2c(C)c3ccccc3n2C1=O`, the AC50 is 50.1 µM (active).

For the molecule `O=C(O)CC(O)C(=O)O` (centres undefined), the outcome was inactive.

Take `CCOCCOCCOCCO`: the call was inactive.

A short description of the next assay: ACEA_ER_AUC_viability: ACEA Biosciences xCELLigence Real-Time Cell Analysis on Estrogen Receptor Agonism for Viability (AID 2283782).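 Also: continuous compound exposure with impedance area under curve over 80 h; hit means loss of impedance signal meaning reduced cell growth or viability.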 The gist of the method: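 T-47D human breast cells in phenol red-free RPMI1640 with 10% charcoal-stripped FBS were dosed with an 8-point 1:4 dilution series from 100 uM top final concentration, in duplicate. Impedance-based growth was followed for 80 h; AUC analysed versus DMSO.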
On to `CC(C)CCCCCCCOC(=O)CCCCC(=O)OCCCCCCCC(C)C`, for which the molecule was classed as inactive.

For `O=P(OC(CCl)CCl)(OC(CCl)CCl)OC(CCl)CCl`, the result was inactive.

`O=C1CCC(N2C(=O)c3ccccc3C2=O)C(=O)N1` (centres undefined): the molecule was called inactive.

For `COCCOc1cc2cc(C(=O)NC3CCN(C(C)C)CC3)n(CC(=O)Nc3ccc(Cl)cn3)c2cn1`, the molecule was called inactive.

With `CCOC(=O)COc1ccc2c(c1)CC(NCC(O)c1cccc(Cl)c1)CC2` (centres undefined), the AC50 is 16.2 µM (active).

Regarding `CCCCCCCCO`, the molecule was classed as inactive.

On to `COC(=O)CC(=O)OC`, for which the call was inactive.

For the molecule `CCNc1ccccc1`, the outcome was inactive.

As to `Cc1c(-c2cccnc2)c2ccccc2n1CCCCC(=O)O`, the AC50 was 17.3 µM (active).

In the case of `C=CC(=C)CCC=C(C)C`, the outcome was inactive.

What is called AC50 is the concentration giving half of the maximal activity seen.
